A number with no mark means an inactive call. Results filed as inconclusive are left out. Calls of active or inactive are those of the source. Unless noted, calls follow the shape of the dose curve; as a rule, active = well fitted curve in the direction sought with a large enough effect in the repeat runs; inconclusive = weak or mixed curves; inactive = no such curve, though single readings can be large; an effect the other way counts as inactive or inconclusive.

Assay [1] has as its target Progesterone receptor (Homo sapiens) (UniProt P06401). The assay is described as follows: qHTS assay to identify small molecule agonists of the progesterone receptor (PR) signaling pathway (AID 1346784; calls by dose curve; also: nearly all actives have a fitted effect of over 30% in size). The gist of the method:
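Using charcoal-stripped serum (2%) to limit endogenous steroids, PR-UAS-bla HEK 293T cells received compounds for 16 hr at 37C after 6 hr plating; beta-lactamase FRET fluorescence was recorded following 2 hr substrate loading at room temperature.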
A general note: Quantitative high-throughput screening tests each substance at several concentrations.

Assay [2] can be described thus: qHTS assay to identify small molecule antagonists of the progesterone receptor (PR) signaling pathway - cell viability counter screen (AID 1346798). Also: nearly all actives have a fitted effect of over 50% in size. Also: potency is read from the fitted curve at half-maximal effect. The gist of the method:
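ATP content as viability readout: CellTiter-Glo luminescence, 30 min room temperature, in PR-UAS-bla HEK293T cells after 16 hr compound/R5020 treatment at 37C and 5% CO2.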

A short description of assay [3]: qHTS assay to identify small molecule antagonists of the TGF-beta/Smad signaling pathway - cell viability counter screen (AID 1346824). Also: nearly all actives have a fitted effect of over 50% in size. Also: potency is read from the fitted curve at half-maximal effect. The gist of the method:
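Cytotoxicity counter-screen run in the same wells as the beta-lactamase Smad reporter read: CellTiter-Glo luminescence after 30 min at room temperature. HEK 293T SBE-bla cells had 5 hr compound exposure at 37 C with TGF-beta1 (0.25 ng/mL stock).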

Assay [4] can be described thus: qHTS assay to identify small molecule agonists of the TGF-beta/Smad signaling pathway - cell viability counter screen (AID 1346829). Also: nearly all actives have a fitted effect of over 45% in size. Also: potency is read from the fitted curve at half-maximal effect. An outline of the steps: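 CellTiter-Glo luminescence readout; SBE-bla HEK 293T cells, overnight plating, compound 5 hr at 37 C/5% CO2, then bla substrate 2 hr RT, then CellTiter-Glo 30 min RT.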
Assay [5] is described as follows: qHTS assay to identify small molecule agonists of the TGF-beta/Smad signaling pathway (AID 1346859; active = well fitted activation curve with a large enough effect in the signal ratio in the repeat runs, not every such curve was filed as active; the % refers to the signal ratio; also: series mostly up to about 77 µM). An outline of the steps: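 Stable Smad binding element-beta-lactamase HEK 293T cells; 5 hr compound exposure at 37 C under 5% CO2; 2 hr room-temperature substrate step; fluorescence excited at 405 nm, collected at 460 nm and 530 nm.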
Assay [6] can be described thus: Caspase-3/7 induction in HepG2 cells by small molecules, qHTS assay (AID 1346978). Also: nearly all actives have a fitted effect of over 15% in size. Also: potency is read from the fitted curve at half-maximal effect. An outline of the steps:
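Caspase-3/7 induction was measured by Caspase-Glo 3/7 luminescence (30 min, room temperature) after a 17 hr compound exposure of wild-type HepG2 cells seeded at 2,000 per well and pre-incubated 5 hr.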

A short description of assay [7]: Caspase-3/7 induction in CHO-K1 cells by small molecules, qHTS cell viability counter screen (AID 1346979). Also: nearly all actives have a fitted effect of over 35% in size. Also: potency is read from the fitted curve at half-maximal effect. An outline of the steps: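 To flag cytotoxic compounds, treated CHO-K1 wild-type cells were given CellTiter-Fluor at 16hr and read fluorescently after 1hr at 37C; the caspase-3/7 luminescence was measured in these same wells.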
Assay [8] in a line: Caspase-3/7 induction in CHO-K1 cells by small molecules, qHTS assay (AID 1346980). Also: nearly all actives have a fitted effect of over 15% in size. Also: potency is read from the fitted curve at half-maximal effect. An outline of the steps: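 Luminescent Caspase-Glo 3/7 read (30min, room temperature) quantified apoptosis induction. Cells were wild-type CHO-K1, treated with compound for 17hr at 37 C and 5% CO2.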
The target in assay [9] is Progesterone receptor (Homo sapiens) (UniProt P06401). The assay is described as follows: qHTS assay to identify small molecule antagonists of the progesterone receptor (PR) signaling pathway (AID 1346795; active = well fitted inhibition curve with a large enough effect in the signal ratio in the repeat runs, not every such curve was filed as active; the % refers to the signal ratio; also: potency is read from the fitted curve at half-maximal effect). An outline of the steps:
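Inhibition of R5020-induced (1 nM final) beta-lactamase reporter signal in PR-UAS-bla HEK293T cells was scored by FRET fluorescence after overnight (16 hr) compound treatment.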

A short description of assay [10]: qHTS assay to identify small molecule agonists of the progesterone receptor (PR) signaling pathway - cell viability counter screen (AID 1346799; calls by dose curve; also: nearly all actives have a fitted effect of over 45% in size; also: potency is read from the fitted curve at half-maximal effect). An outline of the steps: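 Cytotoxicity in PR-bla HEK293T cells: 16 h compound, 37C; CellTiter-Glo added post-FRET read; luminescence after 30 min RT.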
Assay [11] concerns the target Thyrotropin-releasing hormone receptor (Homo sapiens) (UniProt P34981). The assay is described as follows: qHTS assay to identify small molecule antagonists of the thyrotropin-releasing hormone receptor (TRHR) signaling pathway (AID 1346877; active = well fitted inhibition curve with a large enough effect in the repeat runs, not every such curve was filed as active; also: potency is read from the fitted curve at half-maximal effect; as to activity, negative = inhibition: series mostly up to about 51 µM). An outline of the steps: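 Calcium signal in dye-loaded TRHR/HEK293 cells; compounds added 5 min before TRH (1 nM final); fluorescence monitored 3 min at 1 s steps.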

Assay [12] has the same target. The assay is described as follows: qHTS assay to identify small molecule agonists of the thyrotropin-releasing hormone receptor (TRHR) signaling pathway (AID 1346891; calls by dose curve; also: potency is read from the fitted curve at half-maximal effect;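 as to activation: HEK293 cells expressing TRHR with calcium dye readout; series mostly up to about 58 µM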). An outline of the steps:
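In 1536-format, 1500 TRHR-Hek293 cells per well grew 18 h, took up calcium dye for 2 h at 37 °C, received compound, and were read kinetically; 15-point titrations, triplicates.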

A short description of assay [13]: Human pregnane X receptor (PXR) small molecule agonists, qHTS cell viability counter screen (AID 1346977). Also: nearly all actives have a fitted effect of over 50% in size. Also: potency is read from the fitted curve at half-maximal effect. An outline of the steps:
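Readout is CellTiter-Fluor fluorescence from PXR-Luc HepG2 cells. Plated cells rested 5hr, then were treated with compounds for 24hr at 37C and 5% CO2, with reagent present during the last hour.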

The nature of assay [14]: Caspase-3/7 induction in HepG2 cells by small molecules, qHTS cell viability counter screen (AID 1346981). Also: nearly all actives have a fitted effect of over 30% in size. Also: potency is read from the fitted curve at half-maximal effect. An outline of the steps:
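After a 5-hr attachment period at 37 C and 5% CO2, wild-type HepG2 cells received compounds in DMSO. Sixteen hours later CellTiter-Fluor was dispensed and the fluorescent signal quantified after a further hour.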

Assay [15] has as its target Nuclear receptor subfamily 1 group I member 2 (Homo sapiens) (UniProt O75469). Description: Human pregnane X receptor (PXR) small molecule agonists, qHTS assay (AID 1346982). Also: nearly all actives have a fitted effect of over 35% in size. Also: potency is read from the fitted curve at half-maximal effect. An outline of the steps:
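Tox21 qHTS; PXR-Luc HepG2; compounds pinned from DMSO; 24 hr, 37 C; ONE-Glo luciferase detection, 30 min room temperature.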

Assay [16] has as its target Acetylcholinesterase (Homo sapiens) (UniProt P22303). Description: Acetylcholinesterase (AChE) small molecule antagonists: colormetric cell-based qHTS assay (AID 1347395; calls by dose curve; also: nearly all actives have a fitted effect of over 30% in size). An outline of the steps:
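Neuroblastoma line SH-SY5Y supplied the enzyme; cells were preincubated with compound for 30 min at 37 C and 5% CO2. Acetylthiocholine with DTNB was then added for 90 min at 37 C, and thiocholine was measured by colour.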

The target in assay [17] is Nuclear receptor subfamily 1 group I member 2 (Rattus norvegicus) (UniProt Q9R1A7). Description: Rat pregnane X receptor (rPXR) activation by small molecules, qHTS assay (AID 1346983). Also: nearly all actives have a fitted effect of over 20% in size. The note with it: rPXR luciferase reporter cells, One-Glo luminescence, 24 h; max activation: stronger effect = higher value. The gist of the method:
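Luminescent readout (One-Glo luciferase, 30 min room temperature) followed 24 hr compound treatment at 37 C of rPXR cells plated 2,000 per well and preincubated 5hr; qHTS format with compounds delivered in DMSO.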

The target of assay [18] is Nuclear receptor subfamily 1 group I member 2 (Homo sapiens) (UniProt O75469). Description: CYP3A4 induction through human pregnane X receptor (PXR) by small molecules, qHTS assay (AID 1346984). Also: nearly all actives have a fitted effect of over 40% in size. The gist of the method:
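Cells (DPX-2; HepG2 with PXR element plus CYP3A4-promoter luciferase) settled 5hr, then were treated 24hr at 37C. A 3hr, 3uM-final Luciferin-IPA step preceded luminescence measurement with One-Glo.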

Assay [19] has the same target. The assay is described as follows: Human pregnane X receptor (PXR) activation by small molecules, qHTS assay (AID 1346985). Also: nearly all actives have a fitted effect of over 40% in size. The gist of the method:
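DPX-2 cells (HepG2 co-transfected with a PXR response element and a CYP3A4-promoter luciferase construct) were seeded at 2,000 per well, rested 5 hr at 37C, then exposed to DMSO-dissolved compounds for 24 hr. Activation was read as luciferase luminescence.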
% is scaled to controls: 0 for no effect and ±100 for the full control effect.

Thyrotropin-releasing hormone receptor (Homo sapiens), sequence (P34981 whole entry, looked up): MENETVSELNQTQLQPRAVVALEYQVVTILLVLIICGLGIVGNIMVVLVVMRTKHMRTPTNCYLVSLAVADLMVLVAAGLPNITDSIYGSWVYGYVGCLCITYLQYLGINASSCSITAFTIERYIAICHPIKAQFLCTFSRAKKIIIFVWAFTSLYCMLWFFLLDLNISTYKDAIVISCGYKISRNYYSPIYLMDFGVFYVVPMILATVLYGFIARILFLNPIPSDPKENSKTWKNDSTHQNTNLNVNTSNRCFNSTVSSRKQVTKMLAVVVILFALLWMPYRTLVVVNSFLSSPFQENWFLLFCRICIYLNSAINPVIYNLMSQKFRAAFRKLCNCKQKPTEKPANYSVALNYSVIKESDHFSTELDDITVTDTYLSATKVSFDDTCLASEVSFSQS
Progesterone receptor (Homo sapiens), sequence (P06401 whole entry, looked up): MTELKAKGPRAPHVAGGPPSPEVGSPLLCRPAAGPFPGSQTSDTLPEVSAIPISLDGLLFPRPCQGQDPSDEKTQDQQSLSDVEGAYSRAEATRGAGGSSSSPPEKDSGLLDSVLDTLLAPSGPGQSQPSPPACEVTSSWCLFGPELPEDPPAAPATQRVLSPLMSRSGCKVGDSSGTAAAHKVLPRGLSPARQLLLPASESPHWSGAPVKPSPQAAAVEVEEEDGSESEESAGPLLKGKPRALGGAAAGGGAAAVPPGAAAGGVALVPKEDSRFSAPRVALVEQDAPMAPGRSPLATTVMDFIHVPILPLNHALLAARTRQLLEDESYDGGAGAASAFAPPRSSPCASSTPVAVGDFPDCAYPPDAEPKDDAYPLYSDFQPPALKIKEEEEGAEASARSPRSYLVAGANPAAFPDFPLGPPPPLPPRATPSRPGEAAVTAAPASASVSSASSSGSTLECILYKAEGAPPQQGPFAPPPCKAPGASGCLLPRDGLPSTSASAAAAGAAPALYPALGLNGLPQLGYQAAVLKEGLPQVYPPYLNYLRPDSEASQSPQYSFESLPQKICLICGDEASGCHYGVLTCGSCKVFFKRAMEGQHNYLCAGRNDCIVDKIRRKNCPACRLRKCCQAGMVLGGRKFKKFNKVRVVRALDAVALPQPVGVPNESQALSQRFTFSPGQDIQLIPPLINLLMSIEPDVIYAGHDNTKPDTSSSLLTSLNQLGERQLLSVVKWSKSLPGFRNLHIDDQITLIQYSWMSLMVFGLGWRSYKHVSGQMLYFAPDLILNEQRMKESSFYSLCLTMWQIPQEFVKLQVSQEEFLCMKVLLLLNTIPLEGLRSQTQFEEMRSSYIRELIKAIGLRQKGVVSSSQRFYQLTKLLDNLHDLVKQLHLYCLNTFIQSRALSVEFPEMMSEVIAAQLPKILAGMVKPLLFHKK
Acetylcholinesterase (Homo sapiens), sequence (P22303 whole entry, looked up): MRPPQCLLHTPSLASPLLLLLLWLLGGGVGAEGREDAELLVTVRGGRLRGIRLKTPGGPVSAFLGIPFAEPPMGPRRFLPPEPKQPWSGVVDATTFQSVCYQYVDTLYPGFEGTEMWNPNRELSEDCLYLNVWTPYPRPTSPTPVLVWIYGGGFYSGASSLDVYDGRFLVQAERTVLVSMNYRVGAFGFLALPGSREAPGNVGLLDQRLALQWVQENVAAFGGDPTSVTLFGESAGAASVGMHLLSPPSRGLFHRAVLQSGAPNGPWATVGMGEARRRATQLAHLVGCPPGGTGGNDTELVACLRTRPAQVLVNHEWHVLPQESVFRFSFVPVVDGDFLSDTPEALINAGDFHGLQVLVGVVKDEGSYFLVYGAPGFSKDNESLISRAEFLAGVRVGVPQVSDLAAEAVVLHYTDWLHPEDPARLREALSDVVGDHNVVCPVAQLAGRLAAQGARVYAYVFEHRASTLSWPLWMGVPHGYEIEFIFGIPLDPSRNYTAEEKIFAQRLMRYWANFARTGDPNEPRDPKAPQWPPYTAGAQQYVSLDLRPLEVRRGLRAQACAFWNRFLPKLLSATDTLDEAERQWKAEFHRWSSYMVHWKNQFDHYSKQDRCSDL
Nuclear receptor subfamily 1 group I member 2 (Homo sapiens), sequence (O75469 whole entry, looked up): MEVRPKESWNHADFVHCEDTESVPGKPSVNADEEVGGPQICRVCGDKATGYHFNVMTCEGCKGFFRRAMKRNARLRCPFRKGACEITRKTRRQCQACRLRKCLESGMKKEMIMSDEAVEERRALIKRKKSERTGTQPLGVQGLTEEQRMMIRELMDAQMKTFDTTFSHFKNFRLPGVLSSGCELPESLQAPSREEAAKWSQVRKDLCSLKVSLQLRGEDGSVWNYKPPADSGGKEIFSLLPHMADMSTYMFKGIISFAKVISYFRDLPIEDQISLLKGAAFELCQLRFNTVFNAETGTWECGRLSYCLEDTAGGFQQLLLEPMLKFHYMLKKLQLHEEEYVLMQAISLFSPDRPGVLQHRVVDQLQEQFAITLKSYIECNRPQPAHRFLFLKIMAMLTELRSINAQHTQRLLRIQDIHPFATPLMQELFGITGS
Nuclear receptor subfamily 1 group I member 2 (Rattus norvegicus), sequence (Q9R1A7 whole entry, looked up): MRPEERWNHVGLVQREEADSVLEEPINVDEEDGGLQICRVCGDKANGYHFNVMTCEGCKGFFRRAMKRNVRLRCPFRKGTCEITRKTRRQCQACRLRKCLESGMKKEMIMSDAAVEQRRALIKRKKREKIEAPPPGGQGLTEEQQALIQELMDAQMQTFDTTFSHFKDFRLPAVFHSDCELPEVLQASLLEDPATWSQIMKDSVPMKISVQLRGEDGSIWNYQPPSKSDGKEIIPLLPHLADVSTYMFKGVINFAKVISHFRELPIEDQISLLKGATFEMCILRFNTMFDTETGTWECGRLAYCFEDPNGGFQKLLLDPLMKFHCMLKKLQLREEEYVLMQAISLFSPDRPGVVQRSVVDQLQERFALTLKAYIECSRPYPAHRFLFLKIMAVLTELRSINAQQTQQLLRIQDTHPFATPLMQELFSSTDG

With `O=[N+]([O-])[O-].[Tl+]`, the Potency result in assay [1], in [2], in assay [3], in [4], in assay [6] and in assay [8] was “inactive” throughout. The molecule was classed as inactive in assay [5]. Further, the Potency in [7] is 61600 nM (active).

`CCC[CH2][Sn]([CH2]CCC)([CH2]CCC)[O][Sn]([CH2]CCC)([CH2]CCC)[CH2]CCC`: the Potency in assay [9] is 752 nM (active); in [2] it was 1680 nM (active); in assay [10], 1890 nM (active); in assay [3] it was 1510 nM (active); in assay [4], 1510 nM (active); in assay [11] it was 1050 nM (active). Besides, the Potency in assay [12] was 1350 nM (active); in assay [13], 533 nM (active); in assay [6] it was 2380 nM (active); in [7] it was 336 nM (active); in [8], 671 nM (active); in [14] it was 1340 nM (active). The Potency in [15] was 238 nM (active). Further, the activity, negative = inhibition in assay [16] is -0.727% [at 10.5 µM].

For `O=S(=O)(NS(=O)(=O)C(F)(F)F)C(F)(F)F`, the Potency result in assay [2], in assay [10], in assay [3], in assay [6], in assay [8] and in [14] was “inactive” in each case. For the same molecule, in assay [16], the Potency entry is “inactive”. Also, the outcome in assay [5] was inactive. In addition, the Potency is 60900 nM (active) in assay [13], 48400 nM (active) in assay [7] and 60900 nM (active) in [15].

In the case of `Cc1ccccc1OP(=O)(Oc1ccccc1C)Oc1ccccc1C`, the Potency result in assay [1], in assay [2], in assay [10], in assay [3], in assay [11] and in assay [12] was “inactive” throughout. For the same molecule, the Potency entry in assay [6], in [8], in assay [14] and in [16] was “inactive” in each case. For the same molecule, the Potency in assay [15] was 27400 nM (active).

Consider `[Cl-].[Cl-].[Cl-].[Yb+3]`, for which the Potency entry in assay [9], in assay [2], in assay [3], in assay [4], in assay [13] and in [6] was “inactive” in each case. Besides, the Potency result in [7], in assay [8] and in [14] was “inactive” each time. The molecule was called inactive in assay [5].

Consider `Clc1ccc(C2(Cn3cncn3)OCCO2)c(Cl)c1`, for which the Potency entry in assay [1], in assay [3], in assay [4], in assay [11], in assay [12] and in assay [13] was “inactive” each time. Further, the Potency result in assay [6], in assay [8], in assay [18] and in assay [19] was “inactive” in each case. Also, in assay [17], the max activation is -0.146%.

For `CC(=O)[O][Pb]([c]1ccccc1)([c]1ccccc1)[c]1ccccc1`, the Potency in assay [2] was 4330 nM (active); in [10], 4330 nM (active); in assay [3] it was 4900 nM (active); in assay [4], 4360 nM (active); in [13], 4330 nM (active); in assay [6], 2430 nM (active). Moreover, the Potency was 386 nM (active) in assay [7], 486 nM (active) in assay [8] and 10900 nM (active) in [14]. Further, the Potency entry in assay [15] and in [16] was “inactive” throughout.

On to `Brc1ccc(Oc2ccc(Br)cc2Br)c(Br)c1`, for which the Potency result in assay [1], in assay [2], in assay [3], in assay [4], in assay [11] and in [12] was “inactive” each time. Further, the Potency result in assay [13], in assay [6], in assay [8], in assay [14] and in assay [16] was “inactive” throughout. Moreover, the Potency in assay [15] is 30700 nM (active).

As for `CN1CCc2cc3c(cc2C1O)OCO3` (stereo not drawn), the Potency result in assay [9], in assay [2], in assay [10], in assay [3], in [4] and in assay [11] was “inactive” throughout. In addition, the Potency entry in assay [12], in assay [6] and in assay [8] was “inactive” throughout.

Turning to `CC1=C2C[C@H]3[C@@H](CC=C4C[C@@H](O)CC[C@@]43C)[C@@H]2CC[C@]12O[C@@H]1C[C@H](C)CN[C@H]1[C@H]2C`, the Potency entry in assay [3], in assay [4], in assay [12], in assay [6], in [8] and in [15] was “inactive” each time. The Potency result in assay [16] is “inactive”. For the same molecule, the molecule was called inactive in assay [5].

As for `O.O.O.O.O.O.O.O=S(=O)([O-])[O-].[Co+2]`, the Potency entry in assay [3], in assay [4], in assay [13], in assay [6], in assay [7] and in assay [8] was “inactive” throughout. In assay [14], the Potency result is “inactive”. In addition, the outcome in assay [5] was inactive.

For the origin of these results see PubChem BioAssay (Tox21).
